# Bioassay records as filed in PubChem BioAssay.
# The list is not random: actives were taken first. Their share in the collection is about 17%.
# DT40 TDP1 no CPT = qHTS for Inhibitors of human tyrosyl-DNA phosphodiesterase 1 (TDP1): qHTS in cells in absence of CPT; DT40 Tdp1-/- hTDP1 cells, no CPT, ATP luminescence, 48 h; Potency, µM (doses to about 46.2 µM), without a hit: at the top dose activity change, negative = growth inhibition, most hits filed as inhibitors; hit rate 15% among 420,000; AID 686978, 2013; note: % is set by controls: 0 for no effect and ±100 for the full control effect; nearly all actives have a fitted effect of over 55% in size
#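 Stably hTDP1-transfected Tdp1-null chicken DT40 cells were treated with library compounds minus camptothecin and grown for at least 48 hr at 37 °C, after which cellular ATP was quantified by luminescence.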
# HT1080-NT tox = kills 2HG-producing HT-1080-NT fibrosarcoma cells | Potency, µM (series often up to 46.1 µM), inactives show at the highest dose activity, negative = less viability, hits mostly cytotoxic | HT-1080-NT fibrosarcoma viability, CellTiter-Glo ATP luminescence, 48 h | hit rate 1.6% among 360,000;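 note: NT is the 2HG producing partner of a matched IDH1 knockdown line; 0% = DMSO-treated cells and -100% = media-only wells without cells; nearly all actives have a fitted effect of over 55% in size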
#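 Toxicity toward the 2HG-producing NT line was scored as %Activity, normalised to DMSO and no-cell wells, from CellTiter-Glo luminescence after 48 hours' treatment.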
# TGFb SMAD3 inh = inhibitors of TGF-b signaling. HepG2 CAGA-GFP TGF-b/SMAD3 reporter, GFP fluorescence, 18 h; TGF-beta stimulated, 500 pg/mL final. Potency, µM (highest dose often 46.1 µM), without a hit: at the top dose activity, negative = inhibition, actives largely listed as inhibitors. hit rate 1.2% among 410,000. AID 588855; note: % is set by controls: 0 for no effect and ±100 for the full control effect; nearly all actives have a fitted effect of over 65% in size
#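 GFP signal (ex488/em500-530) from TGF-beta-stimulated HEPG2 CAGA-GFP cells, 500 pg/mL final, 18 h at 37 degrees C in DMEM plus 1% FBS, normalized to unstimulated and DMSO-stimulated controls.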
# HepG2 tox = counter-screen for TGF-b inhibitors: cytotoxicity in HepG2 cells. HepG2 CAGA-GFP viability, ATP luminescence, 18 h. Potency, µM (top dose mostly 46.1 µM), for the others: top-dose activity change, negative = cytotoxicity, most hits filed as cytotoxic. hit rate 0.76% among 410,000. AID 588856
#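 CellTiter-Glo luminescence gave cytotoxicity after 18 hours at 37 degrees C. The cells were HepG2 CAGA-GFP in 1% FBS DMEM, stimulated with 500 pg/mL TGF-beta after compound addition. %Activity was normalised to no-cell wells (complete cell-killing) and DMSO (no toxicity), and curves were fitted and classified.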
# TDP1 cell CPT = growth inhibition of DT40 Tdp1-/-;hTDP1 cells with camptothecin (screen for TDP1 inhibitors) | Potency, µM (highest dose often 46.2 µM), for the others: top-dose activity change, negative = growth inhibition, actives largely listed as inhibitors | hit rate 12% among 420,000 | chicken DT40 Tdp1-/-;hTDP1 cells + 20 nM CPT, ATP luminescence, 48 h; note: % is set by controls: 0 for no effect and ±100 for the full control effect; nearly all actives have a fitted effect of over 55% in size
#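 Cell growth measured by CellTiter-Glo luminescence after a minimum 48 h, 37 C compound exposure with 20 nM CPT in Tdp1-knockout DT40 cells stably expressing hTDP1, seeded 400/well; qHTS titration format.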
# HT1080 IDH1KD tx = toxicity to HT-1080 IDH1 knockdown cells (counter line); HT-1080 IDH1 knockdown viability, ATP luminescence, 48 h; Potency, µM (highest dose often 46.1 µM), inactives show at the highest dose activity, negative = toxicity, actives largely listed as cytotoxic; hit rate 2% among 360,000; AID 686971;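 note: 0% = DMSO wells and -100% = cell-free medium wells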
#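 Assay cells: HT-1080 with IDH1 knockdown, 750 per well, RPMI/5% FBS. Exposure: 48 h at 37 °C following 2 h pre-incubation. Read: CellTiter-Glo luminescence; fitted concentration-response, curve class assigned.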
# An asterisk follows results filed as active; ? = inconclusive; · = not tested or not shown; [ ] = remark or other dose. Calls come from the whole dose curve; as a rule, active = well fitted curve in the direction sought with a large enough effect; inconclusive = small, poorly fitted or top-dose-only effect, or another doubt; inactive = no such curve, though single readings can be large; an effect the other way counts as inactive or inconclusive. Potency is the fitted concentration of half-maximal effect.
SMILES,DT40 TDP1 no CPT,HT1080-NT tox,TGFb SMAD3 inh,HepG2 tox,TDP1 cell CPT,HT1080 IDH1KD tx
CN(c1ccccc1)C(CNS(=O)(=O)c1ccccc1)c1ccccc1 (configuration not stated),?,·,?,-52%,?,·
O=C(Nc1ccc(F)c(Cl)c1)C1Cc2c(-c3ccc4c(c3)OCO4)ccnc2O1 (configuration not stated),?,16µM*,?,-17%,?,26µM*
CN(C(=O)c1cccc(NC(=O)Cc2ccc(NC(=O)C3CCCN(C(=O)CCc4ccccc4)C3)cc2)c1)C1CCCC1 (configuration not stated),16µM*,-22%,?,2%,?,-18%
Cc1ccc2c(c1)cc(C(=O)Nc1ccc(F)cc1F)n2C,7.3µM*,·,-5%,6%,?,·
CCOc1ccc2[nH]c(=O)c(CN(Cc3ccco3)C(=O)c3cccc(F)c3)cc2c1,23µM*,5%,-6%,-21%,?,5%
CC1CCN(C2=NC(=O)/C(=C/c3ccccc3F)S2)CC1,?,-4%,-14%,-29%,-4%,-21%
N#CC1=C(N)Oc2cc(N)ccc2C1c1ccc(F)cc1 (configuration not stated),?,-22%,-16%,-16%,?,?
COc1ccc(NC(=O)c2cc3c(-c4ccc(OC)c(OC)c4)nn(C)c3s2)cc1OC,21µM*,?,29%,-24%,18µM*,?
CCn1c(C(=O)N2CCC(C(=O)N3CCN(c4ccccn4)CC3)CC2)cc2sccc21,26µM*,17%,-5%,-18%,?,-1%
COc1cc(NC(=O)c2ccc(Cl)cc2Cl)ccc1NC(=O)c1cccs1,-12%,?,1%,14%,?,10%
COc1cc(C(=S)N2CCCCC2)ccc1OCC(=O)Nc1ccccc1Cl,23µM*,?,-10%,-16%,?,-8%
COc1cccc(NC(=O)n2ncc3c(C)cccc32)c1,?,?,-1%,-17%,?,?
Cc1ccn2c(=O)cc(COc3ccc(NC(=O)COc4ccc(Cl)cc4)cc3)nc2c1,-1%,·,6%,2%,-2%,·
COc1ccc2c(c1)OC[C@H]1[C@H]2N2C(=O)c3cc(C)ccc3NC(=O)[C@@]2(C)[C@H]1c1ccccc1,?,?,10%,-23%,16µM*,-17%
CCCC(=O)Oc1c(Sc2ccc(Cl)cc2)c(C)nn1-c1ccccc1,21µM*,·,?,-30%,21µM*,·
O=C(NCc1ccc(F)cc1)c1cc(C2CCCN(S(=O)(=O)c3ccccc3)C2)on1 (configuration not stated),16µM*,-3%,24%,-4%,?,0%
COC(=O)c1ccccc1NC(=O)c1ccc(COc2cc(C)cc(C)c2)o1,23µM*,25%,-8%,-18%,?,25%
CC1=NNC(=O)C1C(c1ccc(Cl)cc1)C(C#N)C#N (configuration not stated),?,0%,?,-23%,0%,-20%
CCc1ccc(-c2csc(-c3cc4cc(Br)ccc4oc3=O)n2)cc1,-23%,·,37%,31%,-15%,·
CCN(CC(=O)Nc1cc(Cl)ccc1C)C(=O)c1ccc2c(c1)NC(=O)C(C)S2 (configuration not stated),?,-1%,0%,-23%,?,-4%
COc1cc2c(cc1OC)-c1cc(OCCN3CCOCC3)nc(=O)n1CC2,?,-8%,1%,2%,23µM*,-2%
CC(C)CCNC(=O)Cn1c(-c2cccs2)cc2cc(F)ccc21,-22%,·,4%,-11%,-25%,·
Cc1ccc(/C=C2/Sc3ccc(C(=O)N4CCN(C)CC4)cc3NC2=O)cc1,?,-14%,-3%,-3%,23µM*,-20%
COc1cc(CNC(C)(C)C)cc(Br)c1OCc1cccs1,15µM*,?,1%,-43%,?,?
Cc1ccc(CN(CC2CCCO2)C(=O)CN2C(=O)C(C(C)C)Oc3ccccc32)o1 (configuration not stated),?,-1%,-8%,-17%,26µM*,-21%
SMILES,DT40 TDP1 no CPT,HT1080-NT tox,TGFb SMAD3 inh,HepG2 tox,TDP1 cell CPT,HT1080 IDH1KD tx
Cc1ccc(N(CC(=O)NCc2ccco2)C(=O)CCC(=O)Nc2ccccn2)c(C)c1,-21%,-1%,14%,6%,-9%,0%
CNC(=O)c1ccc2c(c1)N(Cc1cc(C)ccc1C)C(=O)c1ccccc1S2,?,·,·,-41%,?,·
CCOC(=O)C1CCN(c2ncnc3c2cnn3C)CC1,-27%,-3%,-11%,-12%,3%,-2%
CC(=O)c1ccc2c3c(ccc([N+](=O)[O-])c13)CC2,-25%,2%,2%,-12%,1%,4%
CC(=O)C[C@H](O)CC(=O)[C@@H]1OC(=O)CCCCCCc2ccccc21,-17%,3%,?,0%,1%,16%
O=C(COc1ccc(/C=N/NC(=O)C(=O)N2CCCCCC2)cc1)Nc1ccccc1Cl,?,3%,-7%,10%,?,-1%
CC1(C(=O)NCc2ccccc2)CN(S(C)(=O)=O)CC(=O)N1CCc1c[nH]c2ccccc12 (configuration not stated),7%,-15%,·,·,13µM*,0%
CCCn1c(/C=C/c2cc[n+](C)cc2)nc2ccccc21,-2%,14%,1%,-3%,3%,17%
COC(=O)c1cc(NC(=O)N2c3ccccc3Sc3ccccc32)cc(C(=O)OC)c1,?,-20%,?,-9%,?,-17%
COc1ccc(OC)c(-c2csc(N(C)C(=O)Cc3ccccc3)n2)c1,-19%,0%,?,-1%,10%,1%
COc1cc(NS(=O)(=O)c2cc3c(cc2C)n(C)c(=O)c(=O)n3C)cc(OC)c1,?,·,-15%,-23%,-20%,·
O=C(c1cccs1)N1CCN(c2nnc(-c3ccccc3)c3ccccc23)CC1,?,-26%,2%,-4%,?,-14%
CCOC(=O)C1=C[C@@H](c2ccccc2)N(S(=O)(=O)c2ccc(C)cc2)[C@H]1c1ccccc1Cl,26µM*,1%,-22%,-16%,?,10%
O=C(NCc1ccccc1OC(F)(F)F)C1CCC(=O)N(Cc2ccccn2)C1 (configuration not stated),?,8%,5%,2%,16µM*,6%
CCOc1ccccc1OCCCC(=O)Nc1ccc(Cl)c(S(=O)(=O)N2CCOCC2)c1,?,-12%,?,1%,?,-24%
